These results are taken from PubChem BioAssay.

The subject of assay [1] is Human papillomavirus type 1a protein E7 (residues 44-93). Kind of assay: HPV1a E7 fragment binders on microarrays, primary screen, biochemical, small-molecule microarray, residues 44-93, 635 nm fluorescence (AID 1108).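 Further: E7 fragment applied at 1 µg/mL in TBST for 1 h at 4 C; score combines spot fluorescence with its signal to noise ratio.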 Conditions: small-molecule microarray binding, fluorescence 635 nm; higher = more signal.
Assay [2] can be described thus: modulators of HCV replicon luciferase signal, primary screen, HCV replication inhibitor project, Huh7 cells, luciferase reporter (AID 1109).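 Further: huh7 hepatoma cells harbouring a luciferase neomycin HCV replicon reporter; luciferase luminescence as measure of HCV replicon replication; test concentration not given here.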 Conditions: 48 h, higher = more signal.
For assay [3], the target named is Left-right determination factor 2 (Homo sapiens) (UniProt O00292). Kind of assay: LEFTY2 binders on small-molecule microarrays, primary screen, biochemical, small-molecule microarray, 635 nm fluorescence scan (AID 1110). Conditions: LEFTY2 binding, higher = more signal.
Chain of Left-right determination factor 2 (Homo sapiens) (O00292 whole entry, looked up): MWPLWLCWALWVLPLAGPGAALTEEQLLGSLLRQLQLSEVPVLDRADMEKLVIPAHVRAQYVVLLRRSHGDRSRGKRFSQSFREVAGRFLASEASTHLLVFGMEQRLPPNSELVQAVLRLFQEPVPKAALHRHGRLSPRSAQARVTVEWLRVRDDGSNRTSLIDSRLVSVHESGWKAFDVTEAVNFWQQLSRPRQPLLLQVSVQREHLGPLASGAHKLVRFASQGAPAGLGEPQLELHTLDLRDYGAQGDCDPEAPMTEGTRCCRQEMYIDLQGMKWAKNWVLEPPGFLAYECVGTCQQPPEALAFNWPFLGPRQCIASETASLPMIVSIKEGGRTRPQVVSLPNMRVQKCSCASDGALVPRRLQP
In assay [4] the target is Calmodulin-1 (Homo sapiens) (UniProt P0DP23). Kind of assay: CALM1 binders on microarrays, EGTA buffer, profiling panel, biochemical, small-molecule microarray, Cy5-labelled CALM1 (AID 1111).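 Further: labelled calmodulin applied in Tris saline Tween buffer holding calcium plus EGTA and DTT.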 Particulars: Cy5-CALM1 binding fluorescence, higher = more signal.
For assay [5] the target is unchanged. The assay can be described thus: calcium-bound CALM1 binders on microarrays, profiling panel, artefact control for SMM control-protein annotation, biochemical, small-molecule microarray, Cy5-labelled CALM1, plus calcium (AID 1112).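 Further: score merges spot fluorescence with signal to noise from triplicate slides.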 Conditions: Cy5-CALM1 binding fluorescence, higher = more signal.
The nature of assay [6]: small-molecule microarray binders of probe aWnt5a, primary screen, biochemical, biotinylated probe, 635/667 nm fluorescence (AID 1113).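 Further: score merges 667 nm fluorescence intensity with signal-to-noise per printed feature.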 Particulars: higher = more signal.
Assay [7] is described as follows: small-molecule microarray binders of probe aShh, primary screen, biochemical, biotinylated probe, 635/667 nm fluorescence (AID 1114).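 Further: probe is biotin-labelled aShh protein from a stem cell growth factor screen; measures binding of labelled protein to compounds printed on the slide; score merges feature fluorescence at 667 nm with signal-to-noise.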 Conditions: higher = more signal.
Assay [8] in a line: small-molecule microarray binders of probe aNog, primary screen, biochemical, biotinylated probe, 635/667 nm fluorescence (AID 1115).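 Further: probe is biotinylated aNog protein used at 0.15 µg/mL for 1 h at 4 C; z-score combines 667 nm fluorescence of each spot with its signal to noise.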 Particulars: higher = more signal.
The target of assay [9] is Torsin-1A-interacting protein 1 (Homo sapiens) (UniProt Q5JTV8). Kind of assay: LAP1 binders from COS7 cell lysate, primary screen, small-molecule microarray, 635/667 nm fluorescence (AID 1116). Conditions: COS7-hLAP1 lysate binding, 635 nm fluorescence, higher = more signal.
Chain of Torsin-1A-interacting protein 1 (Homo sapiens) (Q5JTV8 whole entry, looked up): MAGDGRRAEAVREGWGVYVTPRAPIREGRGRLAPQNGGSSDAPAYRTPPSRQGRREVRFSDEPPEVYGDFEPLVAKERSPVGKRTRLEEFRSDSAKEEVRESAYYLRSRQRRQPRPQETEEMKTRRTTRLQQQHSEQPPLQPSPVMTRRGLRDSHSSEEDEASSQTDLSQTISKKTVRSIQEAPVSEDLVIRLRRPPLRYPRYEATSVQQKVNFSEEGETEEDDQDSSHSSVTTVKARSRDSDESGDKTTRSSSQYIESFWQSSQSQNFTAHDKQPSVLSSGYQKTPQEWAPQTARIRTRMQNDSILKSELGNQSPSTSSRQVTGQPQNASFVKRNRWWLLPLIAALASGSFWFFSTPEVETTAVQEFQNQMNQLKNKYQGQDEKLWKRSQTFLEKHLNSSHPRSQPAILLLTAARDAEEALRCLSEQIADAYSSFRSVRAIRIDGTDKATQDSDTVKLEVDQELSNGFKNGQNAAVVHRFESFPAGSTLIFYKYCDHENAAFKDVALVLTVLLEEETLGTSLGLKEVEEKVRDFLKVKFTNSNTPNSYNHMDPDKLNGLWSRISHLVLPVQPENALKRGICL
In assay [10] the target is Alpha-bungarotoxin (Bungarus multicinctus) (UniProt P60615). The assay can be described thus: alpha-bungarotoxin binders on microarray, profiling panel, artefact control for SMM control protein annotation, biochemical, small-molecule microarray, Alexa647 label, 635/667 nm fluorescence (AID 1117). Particulars: alpha-BTX-A647 binding fluorescence, higher = more signal.
Chain of Alpha-bungarotoxin (Bungarus multicinctus) (P60615 whole entry, looked up): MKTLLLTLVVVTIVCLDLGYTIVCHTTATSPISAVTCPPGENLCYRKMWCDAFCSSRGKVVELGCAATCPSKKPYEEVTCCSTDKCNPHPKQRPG
The target in assay [11] is Albumin (Bos taurus) (UniProt P02769). Kind of assay: bovine serum albumin binders on microarray, profiling panel, artefact control for SMM control protein annotation, biochemical, small-molecule microarray, Alexa647 label, 635/667 nm fluorescence (AID 1118).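 Further: score merges 667 nm emission intensity and signal-to-noise per printed compound spot.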 Particulars: BSA-A647 binding, fluorescence 635 nm, higher = more signal.
Chain of Albumin (Bos taurus) (P02769 whole entry, looked up): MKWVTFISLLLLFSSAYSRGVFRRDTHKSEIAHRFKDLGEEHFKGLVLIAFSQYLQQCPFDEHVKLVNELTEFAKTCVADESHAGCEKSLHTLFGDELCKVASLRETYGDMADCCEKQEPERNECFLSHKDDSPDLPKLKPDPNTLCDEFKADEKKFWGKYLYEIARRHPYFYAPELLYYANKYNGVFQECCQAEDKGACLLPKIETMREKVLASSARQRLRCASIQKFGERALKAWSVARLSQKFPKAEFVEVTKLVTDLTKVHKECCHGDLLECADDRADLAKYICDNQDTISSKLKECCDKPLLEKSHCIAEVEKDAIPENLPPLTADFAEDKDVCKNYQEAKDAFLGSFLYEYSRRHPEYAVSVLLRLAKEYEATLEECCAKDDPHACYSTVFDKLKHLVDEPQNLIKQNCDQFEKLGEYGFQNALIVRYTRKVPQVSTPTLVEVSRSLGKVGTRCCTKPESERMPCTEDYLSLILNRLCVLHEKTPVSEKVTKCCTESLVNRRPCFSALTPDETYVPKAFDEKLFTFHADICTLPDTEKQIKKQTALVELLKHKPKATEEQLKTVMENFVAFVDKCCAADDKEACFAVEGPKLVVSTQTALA
Assay [12] in a line: small-molecule microarray binders of probe aXIP, primary screen, biochemical, NeuroSMM set, 635/667 nm fluorescence (AID 1119).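 Further: probe is the protein aXip251-270 applied at 1 µg/mL to compound-printed slides; binding of probe to printed compounds measured as 667 nm fluorescence plus signal to noise.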 Conditions: higher = more signal, called active from +8 up or from −8 down.
The nature of assay [13]: small-molecule binders of probe aNOTCH3, primary screen, biochemical, small-molecule microarray, 635/667 nm fluorescence (AID 1120).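 Further: probe is a biotin-tagged antibody raised against NOTCH3 rather than NOTCH3 protein; score merges spot fluorescence near 667 nm with spot signal to noise.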 Particulars: higher = more signal.
Assay [14] in a line: small-molecule binders of probe aNOTCH2, primary screen, biochemical, small-molecule microarray, 635/667 nm fluorescence (AID 1121).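 Further: score merges feature fluorescence read at 667 nm with its signal to noise.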 Particulars: higher = more signal.
In assay [15] the target is Carbonic anhydrase 2 (Homo sapiens) (UniProt P00918). Kind of assay: CAII small-molecule binders, profiling panel, biochemical, small-molecule microarray, Alexa647-labelled CAII (AID 1122). Conditions: CAII-A647 binding fluorescence, higher = more signal.
A short description of assay [16]: COS7 lysate on small-molecule microarray, probe aHis, 635 nm (AID 1123).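 Further: z-score combines 667nm fluorescence intensity with signal-to-noise per printed compound spot.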 Conditions: COS7 cell lysate, fluorescence, higher = more signal.
A short description of assay [17]: compound binding in COS7 lysate, probe aLAP1, primary screen, cell lysate, small-molecule microarray (AID 1124).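 Further: lysate comes from COS7 cells expressing LAP1 and is applied at 0.3 µg/mL; score merges spot fluorescence near 667 nm with signal-to-noise over triplicate slides.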 Particulars: probe aLAP1, fluorescence, higher = more signal.
Assay [18] deals with Sam68 (KHDRBS1). Kind of assay: Sam68 small-molecule binders, primary screen, biochemical, small-molecule microarray, 635 nm fluorescence (AID 1125).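 Further: score merges 667 nm channel intensity with signal to noise over triplicate slides.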 Conditions: small-molecule microarray binding, higher = more signal.
The test system of assay [19] is Chordin-like protein 2 (CHRDL2). The assay can be described thus: CHRDL2 small-molecule binders, primary screen, biochemical, small-molecule microarray, 635 nm fluorescence (AID 1126).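 Further: printed compound slides probed with Chrdl2 protein at 4 µg/mL for 1 h at 4 C; score merges 667 nm emission intensity with signal to noise over three replicate slides.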 Conditions: small-molecule microarray binding, fluorescence 635 nm; higher = more signal.
Assay [20] has as its target Concanavalin-A (Canavalia ensiformis) (UniProt P02866). The assay can be described thus: ConA small-molecule binders, primary screen, artefact control for SMM control protein annotation, biochemical, small-molecule microarray, Alexa647 label, 635 nm (AID 1127).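 Further: z combines 667 nm emission intensity with signal-to-noise across three replicate slides.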 Conditions: ConA-A647 binding fluorescence, higher = more signal.

SMILES strings stand for the structures. Activity calls are given as the source filed them.

Chain of Concanavalin-A (Canavalia ensiformis) (P02866 whole entry, looked up): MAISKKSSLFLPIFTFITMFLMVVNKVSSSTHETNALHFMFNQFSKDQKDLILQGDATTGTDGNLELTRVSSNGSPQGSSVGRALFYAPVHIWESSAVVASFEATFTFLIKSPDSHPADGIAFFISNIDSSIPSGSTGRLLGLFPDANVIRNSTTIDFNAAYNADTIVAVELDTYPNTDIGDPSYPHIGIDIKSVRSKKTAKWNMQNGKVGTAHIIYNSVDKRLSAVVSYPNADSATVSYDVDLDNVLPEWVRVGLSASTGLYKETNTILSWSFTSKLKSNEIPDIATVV

Turning to `CC(C)N1CC=CC23O[C@@H]4C=CCOC(=O)[C@@H]4[C@H]2C(=O)N(CCCCCCO)[C@@H]3C1=O` (stereo not given in full), the composite z-score in assay [1] is -0.433; in [3], -0.651; in assay [4], -0.815; in assay [5], -0.289; in assay [6], -0.18; in assay [7], -0.116. The composite z-score was -0.223 in assay [8]; 2.03 in assay [9]; -0.92 in assay [10]; 0.771 in [11]; -0.0697 in assay [13]; -0.0451 in [14]. In addition, the composite z-score was 0.923 in assay [15]; -0.0499 in assay [16]; 1.15 in assay [17]; -0.351 in assay [18]; -1.17 in [19]; -0.82 in [20]. The z-score in [2] was -0.761. In assay [12], the composite Z-score was 0.714 (inactive).
On to `COC(=O)C(CC#Cc1ccc2c(c1)[C@]1(C(=O)N2)[C@H](c2ccccc2OCCO)N2[C@H](c3ccccc3)[C@H](c3ccccc3)OC(=O)[C@H]2[C@@H]1C(=O)Nc1nc2ccccc2s1)C(=O)OC`, for which the composite z-score in assay [1] is 1.41; in assay [3], 0.397; in assay [4] it was 0.973; in assay [5] it was -0.196; in [6], -0.0239; in assay [7] it was 0.233. Besides, the composite z-score in [8] was -0.466; in assay [9], 0.874; in assay [10] it was 1.5; in assay [11], 0.67; in [13], 0.106; in assay [14] it was -0.0928. Also, the composite z-score in assay [15] was found to be 0.226; in assay [16] it was 1.9; in assay [17], 0.379; in assay [18] it was 1.31; in assay [19] it was 0.19; in [20], 1.15. In assay [2], the z-score was -2.02. Moreover, the composite Z-score in [12] is -0.364 (inactive).
As to `[N-]=[N+]=NCc1ccccc1[C@H]1OC(c2ccc(OCCCO)cc2)=N[C@@]1(Cc1ccccc1N=[N+]=[N-])C(=O)NCCN1CCOCC1`, the composite z-score in assay [1] stood at 1.05; in assay [3], 0.528; in [4], 1.19; in [5], 0.305; in [6] it was 0.16; in assay [7], 0.432. The composite z-score stood at 2.06 in assay [8]; 1.79 in assay [9]; 1.45 in [10]; 0.701 in assay [11]; 0.416 in [13]; 0.105 in assay [14]. The composite z-score is 0.751 in [15]; 2.32 in assay [16]; -0.0777 in assay [17]; 1.29 in assay [18]; 0.263 in [19]; 1.14 in assay [20]. Also, the z-score in assay [2] is -2.34. The composite Z-score in assay [12] was -0.514 (inactive).
In the case of `CCCCC(O)C1C=CC2C(=O)N(Cc3ccccc3)C(=O)C2N1n1cnnc1` (stereo not given), the composite z-score in assay [1] was 1.13; in assay [3] it was 0.23; in [4] it was 0.0285; in assay [5], -0.163; in assay [6] it was -0.0087; in [7] it was 0.13. Besides, the composite z-score in assay [8] is -0.0351; in assay [9] it was 0.208; in [10], 0.274; in [11] it was -0.0045; in assay [13] it was 0.0039; in assay [14], -0.101. Besides, the composite z-score in [15] is 0.644; in [16], 1.4; in [17], 0.0713; in assay [18], 1.01; in assay [19], -0.0652; in [20], 0.216. This molecule also registered a z-score in assay [2] of -1.09. Further, the composite Z-score in [12] is 0.406 (inactive).
Turning to `C[N+](C)(C)CCCC[C@@H]1NC(=O)[C@@H]2C[C@H](C(=O)NCCCCCNC(=O)CS)[C@H](c3cccc(OCCO)c3)N2C1=O`, the composite z-score is 0.911 in assay [1]; 0.0926 in assay [3]; -0.0534 in assay [4]; 0.581 in assay [5]; -0.0478 in assay [6]; 0.151 in [7]. The composite z-score was 0.0197 in assay [8]; -0.034 in [9]; 0.568 in [10]; 0.666 in assay [11]; 0.0287 in [13]; -0.0662 in assay [14]. In addition, the composite z-score in assay [15] was 0.399; in [16] it was 0.46; in assay [17], -0.343; in assay [18], 0.765; in assay [19], 0.361; in [20], 0.88. Besides, the z-score in [2] is -0.193. For the same molecule, in assay [12], the composite Z-score is 0.0831 (inactive).
